This is part of a sample that, as a whole, favours compounds with a hit. Of some 83,000 tested, about 20% had one in any assay.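 Single-dose data. Exposure time 48 hours. Values below 10 considered active.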 A number with no mark means an inactive call. Active and inactive are the calls of the source.
Columns and labels:
Test in all cases: NCI-60 one-dose screen, 48 h (100 = growth as untreated, 0 = no growth, -100 = all killed)
Details in all cases: 10 µM unless noted
NCI-H23 lung = tested on: NCI-H23 lung
NCI-H226 lung = tested on: NCI-H226 lung
NCI-H322M lung = tested on: NCI-H322M lung
HOP-62 NSCLC = tested on: HOP-62 NSCLC
NCI-H460 lung = tested on: NCI-H460 lung
HOP-92 NSCLC = tested on: HOP-92 NSCLC
NCI-H522 lung = tested on: NCI-H522 lung
A549/ATCC NSCLC = tested on: A549/ATCC NSCLC
786-0 renal = tested on: 786-0 renal
COLO 205 colon = tested on: COLO 205 colon
DU-145 prostate = tested on: DU-145 prostate
K-562 leukemia = tested on: K-562 leukemia
MALME-3M melanoma = tested on: MALME-3M melanoma
MDA-MB-231 breast = tested on: MDA-MB-231 breast
SF-268 CNS = tested on: SF-268 CNS
SF-295 CNS = tested on: SF-295 CNS
SF-539 CNS = tested on: SF-539 CNS
UACC-257 melanoma = tested on: UACC-257 melanoma
M14 melanoma = tested on: M14 melanoma
RXF 393 renal = tested on: RXF 393 renal

Compound | growth (NCI-H23 lung) | growth (NCI-H226 lung) | growth (NCI-H322M lung) [%] | growth (HOP-62 NSCLC) | growth (NCI-H460 lung) | growth (HOP-92 NSCLC) | growth (NCI-H522 lung) | growth (A549/ATCC NSCLC) | growth (786-0 renal) | growth (COLO 205 colon) | growth (DU-145 prostate) | growth (K-562 leukemia) | growth (MALME-3M melanoma) | growth (MDA-MB-231 breast) | growth (SF-268 CNS) | growth (SF-295 CNS) | growth (SF-539 CNS) | growth (UACC-257 melanoma) | growth (M14 melanoma) | growth (RXF 393 renal)
Nc1ncnc2c1ncn2C1OC(COC(c2ccccc2)(c2ccccc2)c2ccccc2)C(O)C1O (stereo unspecified) | 89.8% | 92.1% | 96.5 | 95.2% | 25.9% | 86.6% | 97.4% | 94.3% | 99.1% | 99.4% | 73% | 82.3% | 95.5% | 84.5% | 100% | 48.1% | 103% | 108% | 101% | 
c1nc(SC2=NCCN2)c2[nH]cnc2n1 | 46.2% | 46.9% | 36.3 | 23.2% | 66.5% | 36.2% | 25% | 82.9% | 22.7% | 56.8% | 37.3% | 14.3% | 47.3% | 37.7% | 46.5% | 29.1% | 24.3% | 66.8% | 14.7% | 59.7%
CC/C(=C(\CC)c1ccc(OCCN(CC)CC)cc1)c1ccc(OCCN(CC)CC)cc1 | 40.7% | 62.7% | 60.7 | 36.9% | 31.8% | -10.2% (active) | 16.2% | 37.1% | 22% | 4.87% (active) | 73.9% | 12.7% | -42.8% (active) | 5.07% (active) | 55.2% | -13.9% (active) | -35% (active) | -51.8% (active) | -0.0375% (active) | -4.27% (active)
O=C(NOC1OC(CO)C(O)C(O)C1O)Nc1ccccc1 (stereo unspecified) | 104% | 90.5% | 101 | 93.2% | 103% | 91.1% | 84.9% | 106% | 107% | 95.8% | 108% | 69% | 94.8% | 99.2% | 85.7% | 98.5% | 103% | 107% | 108% | 
COc1ccc(/C=C2\CS(=O)(=O)C/C(=C\c3ccc(OC)cc3)C2=O)cc1 | -49.3% (active) | -43.9% (active) | 30.9 | -67.7% (active) | -52.6% (active) | -41.3% (active) | -73.6% (active) | -56.5% (active) | -100% (active) | -70.6% (active) | -44.2% (active) | -15.4% (active) | -23% (active) | 8.06% (active) | -24.7% (active) | -14.4% (active) | -54.6% (active) | -80.5% (active) | -78.1% (active) | 
Cc1cn(C2CC(F)C(CO)O2)c(=O)[nH]c1=O (stereo unspecified) | 90.3% | 95.9% | 85.9 | 88.4% | 51.8% | 69% | 86% | 84.7% | 87.3% | 116% | 108% | 58.3% | 85.1% | 98.3% | 103% | 76.8% | 107% | 91.8% | 89% | 
Cc1cc(-c2ccccc2)nc2ccccc12 | 90.4% | 90.2% | 103 | 79.8% | 103% | 95.7% | 90.5% | 90.2% | 109% | 96.5% | 112% | 91.8% | 99.4% | 94.3% | 94.7% | 97.6% | 98.2% | 99.9% | 96.6% | 94.6%
O=C(c1cc(-c2ccc(Cl)cc2)nc2ccccc12)N1N=C(c2ccccc2)CC1c1cc(-c2ccccc2)nn1-c1ccccc1 (stereo unspecified) | 72.5% | 84.1% | 59.8 | 74% | 48.6% | 85% | 80.8% | 80% | 90% | 84.9% | 82.7% | 63.9% | 86.1% | 93.3% | 62.4% | 64.8% | 82.1% | 95.1% | 65.1% | 
C=C1C(=O)O[C@H]2[C@H]1CC/C(COC(=O)c1ccc3ccccc3c1)=C\CC[C@@]1(C)O[C@@H]21 | 2.6% (active) | -82.3% (active) | 45 | -29.2% (active) | 8.67% (active) | -73.3% (active) | -77.3% (active) | -52.7% (active) | -85.1% (active) | -71.1% (active) | -81.1% (active) |  | -75.8% (active) | -62.3% (active) | -41% (active) | 43.1% | -94.9% (active) | -24.6% (active) | -58.8% (active) | -91% (active)
N#CC1=C(N)Oc2c(ccc3ccccc23)C1c1cc(=O)oc2ccc(Cl)cc12 (stereo unspecified) | 32.9% | 98.3% | 44.2 | 33.3% | 8.96% (active) | 87.5% | 5.22% (active) | 26.6% | 29.4% | -16.4% (active) | 19.4% |  | 77.8% | 50% | 56.1% | 14.1% | 3.16% (active) | 73.5% | 3.47% (active) | 7.4% (active)
S=c1[nH]nc(Cn2c3ccccc3c3ccncc32)o1 | 107% | 107% | 106 | 95.1% | 100% | 109% | 91.3% | 90.7% | 99.2% | 104% | 108% |  | 100% | 100% | 103% | 108% | 101% | 89.7% | 101% | 112%
COc1ccc(-c2c(NC(=O)Nc3ccc(Cl)c(C(F)(F)F)c3)cnn2-c2ccc(S(N)(=O)=O)cc2)cc1 | 42.6% | 75.8% | 51 | 53.5% | 9.7% (active) | 0.848% (active) | 43.7% | 39.2% | 31.6% | 34.7% | 53.5% | 11.7% | 34.2% | 52.7% | 37.5% | 38.6% | 35.2% | 34.9% | 14.7% | 
Cc1cccc(NC(=O)CCc2ccc(N3C(N)=NC(N)=NC3(C)C)cc2)c1 | 30.6% | 100% | 42.7 | 24% | 19.8% | 32.5% | 0.83% (active) | 11.8% | -7.98% (active) | 73.6% | 50.9% | 23.3% | 47.2% | 63.4% | 33.8% | 64.9% | 23.9% | 28.2% | 64.8% | 
CC(C)(C)OC(=O)N1CCN(CCn2cc(C(F)(F)F)c3c(Cl)ncnc32)CC1 | 44.8% | 108% | 96.2 | 88.6% | 59.3% | -23.1% (active) | -2.6% (active) | 96% | 107% | 102% | 39.8% |  | 112% | 57.9% | 69.5% | 99.6% | 97.3% | 85.4% |  | 47%
CCOc1ccc(Cc2nccc3cc(OCC)c(OCC)cc23)cc1OCC | 34% | 73.3% | 66.8 | 67.7% | 48% | 52% | 56.4% | 64.6% | 64.8% | 76.2% | 77.2% | 14.3% | 80.2% | 53.2% | 78% | 28% | 65.9% | 69% | 70.8% | 
Fc1cccc(F)c1C#Cc1ccc2cccnc2c1 | 79.5% | 101% | 89.8 | 89.5% | 86% | 82.4% | 75.8% | 82.6% | 113% | 96.4% | 96.5% |  | 90.3% | 78% | 88.6% | 101% | 102% | 88.2% | 95.7% | 101%
